This is a sample that favours compounds with a hit; in the whole collection about 2.8% have one here.
rCAG binder – molecules binding r(CAG) RNA repeats; r(CAG) RNA repeat, TO-PRO-1 dye displacement fluorescence; inhibition, % at 3 µM; 370,000 tested, 1.3% active; AID 651821;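 active means inhibition above the plate cutoff, the mean of all test compounds on that plate plus 3 SD, cut at about 35% in these data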;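 further: higher means more dye released from RNA so lower well fluorescence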
bovine MsrA act – bovine methionine sulfoxide reductase A activation. purified bovine MsrA, absorbance read-out. activation, % at 10.6 µM. 360,000 tested, 0.3% active. AID 602163; in the data active means activation above about 7.5%
MsrA inh – inhibitors of bovine MsrA | inhibition, % at 15.5 µM | 360,000 tested, 0.75% active | purified bovine MsrA, absorbance read-out; in the data active means inhibition above about 4.5%
HGIII-sPLA2 inh – Inhibits HGIII-sPLA2 liposome hydrolysis, primary screen. inhibition, % at 12.2 µM. QFRET BODIPY PC-A2 liposome hydrolysis, fluorescence. AID 743126. 370,000 tested, 0.56% active;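 active means inhibition above mean plus 3 SD of compounds lying within the high and low control bounds, cut at about 19% in these data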
Target sequence (Q9NZ20 whole entry, looked up): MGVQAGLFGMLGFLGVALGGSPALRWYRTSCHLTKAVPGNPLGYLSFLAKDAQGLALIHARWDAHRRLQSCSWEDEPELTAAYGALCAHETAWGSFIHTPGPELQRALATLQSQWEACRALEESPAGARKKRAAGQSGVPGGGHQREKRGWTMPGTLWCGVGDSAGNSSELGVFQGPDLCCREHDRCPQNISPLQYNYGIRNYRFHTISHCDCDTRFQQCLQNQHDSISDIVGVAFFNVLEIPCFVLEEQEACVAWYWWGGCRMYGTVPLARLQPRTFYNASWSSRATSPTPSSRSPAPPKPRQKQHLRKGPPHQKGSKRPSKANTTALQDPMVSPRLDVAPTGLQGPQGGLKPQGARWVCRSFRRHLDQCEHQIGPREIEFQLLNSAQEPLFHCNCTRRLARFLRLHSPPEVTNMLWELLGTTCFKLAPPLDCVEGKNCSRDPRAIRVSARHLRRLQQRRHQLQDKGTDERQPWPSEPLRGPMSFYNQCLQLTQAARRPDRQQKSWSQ
rCAG binder conf – r(CAG) RNA repeat binding, confirmation; shares compounds with rCAG binder; TO-PRO-1 dye displacement fluorescence; inhibition, % at 3 µM; 4,300 tested, 70% active;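 active means inhibition above a per-plate cutoff, the mean inhibition of sample wells plus 3 SD, cut at about 35% in these data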;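 further: loss of TO-PRO-1 fluorescence as compound displaces dye from 1x1 AA loop RNA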
dCAG dye counter – disrupts DNA CAG TO-PRO-1 complex, flagging rCAG hits. shares compounds with rCAG binder. 4,300 tested, 94% active. d(CAG) DNA oligo TO-PRO-1 dye displacement, fluorescence. AID 652068. inhibition, % at 3 µM;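 active means inhibition above its plate's cutoff, the mean test-well inhibition plus 3 SD, cut at about 4.8% in these data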;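 further: hits displace the dye from DNA and so lower well fluorescence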
DNA CAG DR – disrupts DNA CAG TO-PRO-1 complex in dose response | 250 tested, 20% active | IC50, µM | shares compounds with rCAG binder | DNA CAG/GTC duplex TO-PRO-1 dye displacement fluorescence; in the data active means IC50 below about 10 µM
Numbers stand for hits; - = inactive; . = no result given.

SMILES | rCAG binder | bovine MsrA act | MsrA inh | HGIII-sPLA2 inh | rCAG binder conf | dCAG dye counter | others
CN(C)c1ccc(N=Nc2ccc(S(=O)(=O)O)cc2)c2ccccc12 | 77 | - | - | - | 59 | 24
CC(C)(C)c1ccc(S(=O)(=O)N2CC(C(=O)O)Oc3ccc(Cl)cc32)cc1 (configuration not stated) | 62.9 | - | - | - | 63.3 | 25.7
O=C(O)c1cccc(NC(=O)c2cccc(S(=O)(=O)N3CCc4ccccc4C3)c2)c1 | 37 | - | - | - | - | 4.5
CCc1cccc2c(C(=O)COC(=O)c3nn(C)c(=O)c4ccccc34)c[nH]c12 | - | - | - | - | . | .
CCOC(=O)CSC1=NC(=O)/C(=C/c2ccc(Br)cc2)S1 | - | - | - | - | . | .
COc1cc(NS(=O)(=O)c2ccc(NC(=S)NC(=O)/C=C/c3ccc(F)cc3)cc2)ncn1 | - | - | - | - | . | .
Cc1cc(-c2n[nH]c(=S)n2N=Cc2ccc(-c3ccccc3)cc2)n[nH]1 | 42 | . | . | - | 35 | 8.9
Cn1c(=O)oc2cc(S(=O)(=O)NCCC(=O)NCCc3ccccc3)ccc21 | - | - | - | - | . | .
COc1cc(-c2[nH]ncc2CN2CCSCC2)cc(OC)c1OC | - | - | - | - | . | .
COc1cc(/C=N/NC(=O)c2cccc(NC(=O)c3ccccc3C)c2)ccc1O | - | - | - | - | . | .
Cc1ccc(Nc2nnc(SC/C(O)=C(\C#N)c3nc4ccccc4[nH]3)s2)c(C)c1 | 38.7 | - | - | - | 41.5 | 16.4
O=C(O)CSc1cc(C(=O)c2cc(F)ccc2O)cn2c(=O)c3c(-c4ccccc4)csc3nc12 | 85 | - | - | - | 90 | 70
Cc1ccccc1OCC(=O)Nc1ccc(C(=O)Nc2ccccc2C(=O)O)cc1 | 49 | - | - | - | 73 | 37
Cc1ccccc1C(=O)Nc1nnc(S(=O)(=O)N2CCCCCC2)s1 | - | - | - | - | . | .
CCCOc1cccc(C2C(C(=O)c3cc4ccccc4o3)=C(O)C(=O)N2c2cc(C)on2)c1 (configuration not stated) | 44 | - | - | - | 77 | 36
O=C(CSc1nnc(-c2ccccn2)n1-c1ccc(Cl)cc1)Nc1ccc(S(=O)(=O)Nc2nccs2)cc1 | 74 | . | . | - | 75 | 39
O=C1CC(c2ccccc2)NC(=S)N1 (configuration not stated) | - | - | - | - | . | .
CCN(Cc1ccccc1)S(=O)(=O)c1c(N)n(C)c(=O)n(C)c1=O | 52.5 | - | - | - | - | -
N#Cc1nc(N2CCCC2)nc(N2CCCC2)n1 | - | - | - | - | . | .
Cc1ccc(C)c(OCC(=O)Nc2ccc(S(=O)(=O)Nc3onc(C)c3C)cc2)c1 | 47.6 | - | - | - | 46.1 | 12.5
CC(=O)c1sc(N/N=C\c2c(O)ccc3ccccc23)nc1C | 52 | - | - | - | 60 | 29
Cc1ccc([C@@H]2CC=C(C(=O)O)[C@H](c3ccccc3)N2S(=O)(=O)c2ccccc2C)cc1 | 55 | - | - | - | 57 | 20
O=C1NC(=O)/C(=C/c2ccc(-c3cc(C(=O)O)ccc3Cl)o2)S1 | 53 | - | - | - | 52 | 15
CCCCCOc1ccc(C2C(C(=O)c3ccc(C)o3)=C(O)C(=O)N2c2cc(C)on2)cc1 (configuration not stated) | 36 | - | - | - | 49 | 15
CC(/C=C/c1ccco1)=N\NC(=O)c1cc(Cl)ccc1O | 49.1 | - | - | - | 36.6 | 15.7
SMILES | rCAG binder | bovine MsrA act | MsrA inh | HGIII-sPLA2 inh | rCAG binder conf | dCAG dye counter | others
CCCCc1c(-c2ccccc2OC)ncn1CCc1cccc(Cl)c1 | - | - | - | - | . | .
Cc1noc(C(=O)NCc2cccnc2)c1Cl | - | - | - | - | . | .
N#Cc1c(-c2cccs2)nc(SCC(=O)c2cccs2)[nH]c1=O | 79 | - | - | - | 65 | 29
CC(C)(C)S(=O)N1Cc2cc(C(=O)O)nc(-c3cccc(-c4cc5ccccc5o4)c3)c2[C@H]1CCO (some centres not stated) | 39 | - | - | - | 35 | 13
CCc1ccc2[nH]c(=O)c(C(c3nnnn3CCOC)N3CCN(c4ccc(F)cc4)CC3)cc2c1 (configuration not stated) | - | - | - | - | . | .
Cc1ccc(-c2nc(NCCN(C)C)c3ccccc3n2)cc1 | - | - | - | - | . | .
O=C(N/N=C/c1ccc([N+](=O)[O-])o1)c1cn(-c2ccccc2)nc1-c1ccccc1 | 38.5 | - | - | - | - | 10.4
Cc1ccc(-n2c(O)c(C=Nc3ccccc3-c3n[nH]c(=S)[nH]c3=O)c3ccccc3c2=O)cc1C | 77 | - | - | - | 81 | 48
Cc1ccc2nc(N/C(=N/S(=O)(=O)c3cccs3)c3ccccc3Cl)sc2c1 | 71 | - | - | - | 51 | 19
O=C(O)C1CCCN1c1nc(-c2ccc(Cl)c(Cl)c2)cc(C(F)(F)F)n1 (configuration not stated) | 43.6 | - | - | - | 43.0 | 12.2 | DNA CAG DR=-
O=C(O)c1ccccc1N1C(=O)C2C3c4ccccc4C(Br)(c4ccccc43)C2C1=O (configuration not stated) | 35 | - | - | - | - | 4.5
COc1ccc(NC(=O)Nc2cccc(OC)c2)cc1 | - | - | - | - | . | .
Oc1ccc(Cl)cc1Sc1cc(Cl)ccc1O | 38 | - | - | - | 43 | 12
CCOc1ccccc1C(=O)n1nc(C)cc1C | - | - | - | - | . | .
CCOC(=O)C1=C(O)/C(=C\c2ccc(CNS(=O)(=O)c3ccc(Br)cc3)o2)N=C1C | 36.6 | - | - | - | 42.8 | 15.6
COc1ccccc1NC(=O)C1=C(C)NC(SCC(=O)Nc2ccc(C(=O)O)cc2)=C(C#N)C1c1cccs1 (configuration not stated) | 46.3 | - | - | - | 39.4 | 12.3
CCN(CC(=O)Nc1cc(Cl)ccc1C)C(=O)COc1ccccc1F | - | - | - | - | . | .
COc1cc(/C=C(\C#N)C(=O)NCc2ccccc2)ccc1OCc1ccc(C(=O)O)cc1 | 43.5 | - | - | - | - | 5.9
O=C(/C=C/c1ccc(O)c(O)c1)c1ccc(S(=O)(=O)N2CCCCCC2)cc1 | 46.3 | - | - | - | 48.0 | 26.0
CCc1nnc(NS(=O)(=O)c2ccc(NC(=S)NC(=O)/C=C/c3ccccc3)cc2)s1 | 87 | - | - | - | 85 | 50
CC(C)(C)OC(=O)NN1CC(=O)N2[C@@H](Cc3c([nH]c4ccccc34)C2(C)C)C1=O | - | - | - | - | . | .
Nc1ccc2c(c1)Cc1cc(Cl)c(Cl)cc1-2 | - | - | - | - | . | .
COc1ccc2c(/C=N/Nc3ccc(C(=O)O)cc3)c[nH]c2c1 | - | - | - | - | . | .
C/C(=N\N=C1\NC(=O)CC(C(=O)O)S1)c1ccc(F)cc1 (configuration not stated) | - | - | - | - | . | .
C/C(=N\Nc1ccc([N+](=O)[O-])cc1)c1ccco1 | - | - | - | - | . | .

High-throughput results (PubChem)
